YB-1 expr inh: YB-1 expression inhibition; U2OS, qRT-PCR YB-1 vs CDIP delta delta Cp, 16 h; stronger effect = higher value; zero = DMSO, each unit about twofold; delta delta Cp (YB-1 minus CDIP) (concentration not given with the values); hit rate 0.37% among 30,000; AID 434959;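 active = delta delta Cp rounded down to an integer at or above 3, about 3 SD of DMSO wells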;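 note: higher means less YB-1 transcript or more CDIP transcript relative to DMSO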
ROS inducer: inducers of reactive oxygen species in cancer cells; hit rate 2% among 46,000; ROS induction (% of piperlongumine), % at 10 µM; U2OS ROS induction, H2DCF-DA fluorescence; AID 624156; in the data active = ROS induction above about 79%, passing the limit was not always enough
Hits are given with their value; i = inactive; ? = inconclusive; nt = no result shown. This is a sample that favours compounds with a hit; in the whole collection about 2.3% have one here.

SMILES	YB-1 expr inh	ROS inducer
COc1cccc(-c2cnc3c(c2)C(=O)N([C@H](C)CO)C[C@H](C)[C@H](CN(C)C(=O)Nc2ccc4c(c2)OCO4)O3)c1	i	94
Cn1c(CCN(Cc2ccco2)S(=O)(=O)c2ccc(Cl)cc2)n[nH]c1=S	nt	i
C[C@@H]1CN([C@H](C)CO)C(=O)c2cccc(NC(=O)Nc3ccccc3)c2O[C@@H]1CN(C)Cc1ccc(Oc2ccccc2)cc1	i	i
C[C@H](CO)N1C[C@H](C)[C@H](CN(C)C(=O)Nc2cccc3ccccc23)Oc2ncc(-c3cc4ccccc4o3)cc2C1=O	i	115
CCN(CC)C(=O)Cn1cc(SCC(=O)N(C(C)C)C(C)C)c2ccccc21	nt	i
C[C@H](CO)N1C[C@H](C)[C@H](CN(C)CC2CCCCC2)Oc2ccc(NC(=O)Cc3ccccc3)cc2CC1=O	i	i
COc1cc(NC(=O)COc2ccccc2[N+](=O)[O-])ccc1NC(=O)c1cccs1	nt	132.1
Cc1cc(Sc2nnc(/N=C/N(C)C)s2)c2ccccc2n1	nt	192.3
CNC[C@@H]1Oc2ccc(NC(=O)NC(C)C)cc2CC(=O)N([C@@H](C)CO)C[C@@H]1C	i	i
COc1ccc(Cl)cc1C(=O)N1CCCC1C(=O)OCc1ccccc1 (stereo not drawn)	nt	i
c1ccc2c(CSc3nc4ccccc4s3)cccc2c1	nt	i
O=C(Cn1cnc2c(nnn2-c2cccc(Cl)c2)c1=O)NCC1CCCO1 (stereo not drawn)	nt	i
C[C@H]1CN([C@@H](C)CO)C(=O)c2cccc(NC(=O)Nc3ccc4c(c3)OCO4)c2O[C@H]1CN(C)Cc1ccc(-c2ccccc2)cc1	i	102
CCn1c(=O)c(=O)n(CC)c2cc(S(=O)(=O)NCc3cccs3)ccc21	nt	i
CSc1nc(N)nc(SCC(=O)Nc2ccccc2)c1C#N	nt	i
C[C@H]1CN([C@@H](C)CO)C(=O)c2cccc(NC(=O)C3CC3)c2O[C@H]1CN(C)C(=O)Nc1ccc2c(c1)OCO2	i	i
COc1ccc(NC(=O)C(C)n2sc3ccccc3c2=O)cc1 (stereo not drawn)	nt	i
CCc1ccc(NC(=O)CSc2nncn3c2cc2occc23)cc1	nt	i
O=C1CCCC2=C1C(c1ccccc1Cl)N=C(Nc1nc3ccccc3s1)N2 (stereo not drawn)	i	178
Cc1c(Cl)cccc1Nc1nc(N)nc(CSC(=S)N(C)C2CCCCC2)n1	nt	i
COc1ccc2c(Sc3ccccc3)c(C(=O)N3CCCCC3)[nH]c2c1	nt	i
Cc1cccn2c(=O)c3cc(C(=O)NCC4CCCO4)c(=N)n(C4CCCCC4)c3nc12 (stereo not drawn)	nt	96
Cc1noc(C)c1NC(=O)Nc1cccc2c1O[C@H](CN(C)Cc1ccc(Oc3ccccc3)cc1)[C@H](C)CN([C@@H](C)CO)C2=O	i	i
CCOC(=O)C(C)Oc1ccc2c(-c3ccccc3)cc(=O)oc2c1 (stereo not drawn)	i	107
Cc1ccc2c(C)nc(NC3=NC(C(=O)Nc4ccc(Cl)c(Cl)c4)CC(=O)N3)nc2c1 (stereo not drawn)	nt	i
SMILES	YB-1 expr inh	ROS inducer
CCOC(=O)c1cccc(NS(=O)(=O)c2cc(C(=O)OCC)n(C)c2)c1	nt	i
C[C@H]1CN([C@@H](C)CO)C(=O)Cc2cc(NC(=O)Nc3ccc(C(F)(F)F)cc3)ccc2O[C@@H]1CN(C)CC1CCCCC1	i	i
O=C(c1cc2ccccc2o1)N1CCCc2ccccc21	nt	i
CCOC(=O)c1cnn(C(=O)Cc2cccc(OC)c2)c1N	5.2	i
CCSc1nc2sc3c(c2c(=O)n1CC)CCc1ccccc1-3	nt	i
Cc1ccc(-c2nc(C(=O)N(C)c3cc(C)ccc3C)c3n2CCCCC3)cc1	nt	i
C[C@H](CO)N1C[C@H](C)[C@@H](CN(C)Cc2ccc(Oc3ccccc3)cc2)Oc2c(NC(=O)Nc3ccc(F)cc3)cccc2C1=O	i	82
CC1=CC(C)C2(COC(=O)NC3CCCCC3)COC3(CCCC3)C1C2C (stereo not drawn)	i	i
COc1ccc(C2CC(c3ccc(C)cc3)=NN2S(=O)(=O)c2ccc(C)cc2)cc1 (stereo not drawn)	nt	i
O=C(CSc1nc2ccccc2c(=O)n1NC(=O)c1ccccc1)NCc1ccccc1	nt	i
CCc1nc(-c2ccc(OC)cc2)cc2cc(OC)c(OC)cc12	i	108.7
NC1=NC(=O)/C(=C/c2ccc(I)o2)S1	nt	141
O=C1N(Cc2ccccc2)Cc2ccccc2[C@@H]2OC(c3ccc(OCCCO)cc3)=N[C@]12CCS(=O)(=O)c1ccccc1	i	?
CN(C)C(=O)[C@]1(Cc2ccccc2)N=C(c2ccc(OCCCO)cc2)O[C@@H]1c1ccccc1	i	i
CC1(C)C=C(C(N)=O)C(C)(C)N1OC(=O)c1ccco1	nt	i
C[C@H](CO)N1C[C@H](C)[C@H](CN(C)S(=O)(=O)c2cccs2)Oc2ncc(C#Cc3ccccc3)cc2C1=O	i	i
CC12C=CC(=O)C=C1CCC1C2=CCC2(C)C1CC[C@@H]2C(=O)CN1CCN(c2cc(N3CCCC3)nc(N3CCCC3)n2)CC1 (stereo partly drawn)	i	174
O=[N+]([O-])c1ccccc1-c1ccc(-c2nn3c(-c4ccccc4)nnc3s2)o1	nt	174
Cc1ccc(-n2nc3c(c2NC(=O)COc2ccc(Cl)cc2)CSC3)c(C)c1	nt	i
c1cc(C2OCC3(CO2)COC(c2ccncc2)OC3)ccn1 (stereo not drawn)	nt	i
O=C(O)c1ccc(CSC2CCCCC2)cc1	nt	i
N#CC1=C(N)N(c2sc3c(c2C#N)CCCC3)C2=C(CCC2)C1(C(F)(F)F)C(F)(F)F	nt	204.9
C[C@@H]1CN([C@@H](C)CO)C(=O)c2cc(NC(=O)Cc3cn(C)c4ccccc34)ccc2O[C@H]1CN(C)Cc1ccc(-c2ccccc2)cc1	i	i
C[C@@H]1CCCCO[C@H](CN(C)C(=O)Nc2cccc3ccccc23)[C@@H](C)CN([C@H](C)CO)C(=O)c2cc(NC(=O)C3CCCCC3)ccc2O1	i	i
COc1ccc(C(=O)Nc2cccc(-c3nc4ccccc4s3)c2)cc1	nt	i
SMILES	YB-1 expr inh	ROS inducer
CCOC(=O)Cn1cc(/C=C2\C(=O)NC(=O)N(c3ccc(F)cc3)C2=O)c2ccccc21	nt	i
CC(C)NC(=O)N(C)C[C@H]1Oc2ccc(N(C)C)cc2CC(=O)N([C@@H](C)CO)C[C@@H]1C	i	i
COc1ccc(C2C3=C(CC(C)(C)CC3=O)Nc3[nH]c(=O)[nH]c(=O)c32)cc1 (stereo not drawn)	nt	i
CN(C)C(=O)[C@]1(CCS(=O)(=O)c2ccccc2)N=C(c2ccc(OCCCO)cc2)O[C@@H]1c1ccccc1	i	95
CCCOC(=O)Nc1ccc(Cl)cc1C(=O)c1ccccc1	nt	i
O=C(CCC(=O)Nc1ccc(F)cc1)Nc1ccc(F)cc1	nt	i
C=CCNC(=O)[C@@H]1[C@H]2C(=O)O[C@H](c3ccccc3)[C@H](c3ccccc3)N2[C@H](c2ccc(OCCO)cc2)[C@@]12C(=O)N(C(=O)OCCOC)c1ccc(C#Cc3ccc(OC)cc3)cc12	i	i
CCCN(CCC)S(=O)(=O)c1ccc(C(=O)Nc2ccc3sc(SC)nc3c2)cc1	nt	168
